High-throughput results deposited in PubChem by several laboratories.
Shown are actives, neighbours in structure and some others; about 8% of the full set was active somewhere.
PostGolgi ctrl: growth inhibition of yeast control strain, primary screen, counter-screen for post-Golgi transport modulator project | efflux-deficient yeast background strain, growth absorbance A615, 16 h | inhibition, % at 10 µM | actives 5% (n = 98,000)
Pyk2 oligo antag: antagonists of Pyk2 self-association, primary screen, Q293 cells, FERM NanoBiT luminescence, HTS | active compounds read low | z-score (the deposit names both 25 µM and 10 µM) | actives 0.83% (n = 99,000) | AID 1347419, 2020;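 active = Z-score of -3 or lower, scaled per plate to the spread of control and sample wells; inactive = z-score above -3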;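 also: negative z-score means lost luminescence so less FERM oligomerization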
Cav32 inh: Cav3.2 calcium influx blockers – cell-based, Fluo-4 calcium fluorescence, FDSS, MLSMR library, primary screen; Cav3.2-expressing cells; active compounds read low; Voltage-dependent T-type calcium channel subunit alpha-1H (Homo sapiens), O95180; B-score at 10 µM; actives 4% (n = 100,000);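 active = single-dose well whose peak fluorescence ratio is a statistical outlier from its plate by either plate-standardised score or position-corrected B-score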
PostGolgi yeast: phenotypic screen on post-Golgi transport, primary screen; AID 739, 2007; actives 0.9% (n = 98,000); post-Golgi transport phenotypic cell assay; inhibition, % at 10 µM;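 also: yeast cells grown in 1536-well plates; yeast grown about 18 h at 30C before absorbance read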
Starred values were filed as active, the others as inactive; nt = not tested or not shown. Rule as the data show it, unless noted: active = inhibition above about 30%; inactive = the rest.

SMILES	PostGolgi ctrl	Pyk2 oligo antag	Cav32 inh	PostGolgi yeast
C=CCn1c(O)c(C(CC)=NCCCO)c(=O)[nH]c1=O	10.5	-0.61	0.0468	4.8
CCCCN1C(=O)NC(=O)C2(Cc3c(nc4c(C)cccn4c3=O)N3CCc4ccccc4C32)C1=O (stereo not given)	39.4*	-1.21	nt	1.0
Cc1cccc(C(=O)NC(Oc2ccccc2)C(Cl)(Cl)Cl)c1 (stereo not given)	8.3	1.53	-2.93	1.2
O=C(c1cccs1)c1cn(Cc2ccccc2Cl)c2ccccc12	1.2	-0.72	-6.16*	27.7
C=CCn1c(O)c(C(CC)=NCCC2=CCCCC2)c(=O)[nH]c1=O	38.2*	-0.12	0.253	3.5
C=C1C(=O)O[C@@H]2C[C@@H](C)[C@@H]3C4OC4C(=O)[C@@]3(C)[C@@H](O)[C@H]12 (stereo not given in full)	nt	nt	-0.129	nt
FC(F)(F)c1cccc(N2CCNCC2)c1	nt	nt	-1.24	nt
OC1(CN2CCOCC2)C2CC3CC(C2)CC1C3 (stereo not given)	0.5	1.12	-0.443	-4.2
COC(=O)C1=C(c2cccc(OC)c2OC)C[C@@H]2CC[C@H]1N2C(=O)NC1CC1	nt	nt	1.18	nt
N#Cc1ccccc1Cn1cc(C(=O)c2cccs2)c2ccccc21	-1.9	-2.59	-0.548	56.8*
CCCCc1nc2ccccc2c(=O)n1-c1ccc(O)cc1	-0.6	-0.23	0.0181	1.0
CC(C)N1OC2CC1c1nc3ccccc3n1C2 (stereo not given)	nt	nt	0.577	nt
O=C(c1cc2ccccn2n1)N1CCC2(CC1)OCCO2	1.5	1.45	0.3	2.6
O=C1C2CCN(CC2)C1Cc1ccc(OCCOc2ccccc2)cc1 (stereo not given)	42.6*	1.17	0.668	1.0
CN1C(=O)/C(=C\c2ccc(N3CCCCC3)o2)C(=O)NC1=S	-0.8	-2.28	-4.83*	0.6
COC(=O)C(O)(c1ccc(NC(=S)NC(=O)c2ccccc2)cc1)C(F)(F)F (stereo not given)	33.4*	0.23	-3.09	3.5
Cc1cccc(N2C(=O)NC(=O)/C(=C\c3cccn3-c3ccc(Cl)cc3)C2=O)c1	14.5	-3.44*	-1.14	3.3
C1CNC2NCCNC2N1 (stereo not given)	-1.2	0.06	0.0463	-5.4
Nc1c(C(=O)NC2CCCC2)c2nc3ccccc3nc2n1CC1CCCO1 (stereo not given)	62.2*	-0.24	-6.44*	-1.6
CCOc1ccc(-n2c(CC)nc3ccccc3c2=O)cc1	30.6*	nt	0.202	6.8
O=C(Cn1ncc2c3ccccc3n(Cc3ccc(F)cc3)c2c1=O)N1CCC2(CC1)OCCO2	12.9	-0.59	-7.98*	3.2
CCOc1ccc(N2C(=O)NC(=O)/C(=C\c3ccc(N4CCCCC4)o3)C2=O)cc1	nt	-2.15	nt	nt
CCOc1ccc(N=C2SCCCN2C)cc1	nt	-0.56	0.458	nt
O=c1cccc2n1CC1CC2CN(S(=O)(=O)c2ccccc2)C1 (stereo not given)	2.5	-0.62	0.443	43.1*
CC(=NCc1cccnc1)c1c(O)n(C2CCCCC2)c(=O)[nH]c1=O	0.0	-1.85	0.722	23.5
SMILES	PostGolgi ctrl	Pyk2 oligo antag	Cav32 inh	PostGolgi yeast
O=C(c1sc2ccccc2c1Cl)N1CCC2(CC1)OCCO2	46.3*	-0.97	-3.28	3.7
CC(C)CCC1(CN2CCCC2=O)C(=O)NC(=O)NC1=O	22.1	-0.75	-0.56	13.5
C=CCn1c(O)c(C(CC)=NCc2cc(OC)cc(OC)c2)c(=O)[nH]c1=O	34.2*	-1.14	-0.374	0.5
CNc1ccc2oc(C[C@H]3O[C@@]4(CC[C@H]3C)O[C@H]([C@H](C)C(=O)c3ccc[nH]3)[C@H](C)C[C@H]4C)nc2c1C(=O)O	nt	nt	4.36*	nt
Nc1c(C(=O)OCC2CCCO2)c2nc3ccccc3nc2n1Cc1cccs1 (stereo not given)	9.5	-2.25	-2.4	-2.0
CCCCn1c(O)c(C(CC)=NCc2ccc3c(c2)OCO3)c(=O)[nH]c1=O	54.6*	-1.94	-5.06*	4.5
CCC(=NCc1cccnc1)c1c(O)n(C2CCCCC2)c(=O)[nH]c1=O	14.2	-3.52*	0.65	12.8
O=C(Nc1ccc(Cl)cc1)O/N=C(\c1ccccc1)c1ccccn1	14.1	0.86	-0.548	1.5
CCN(c1ccc(C(O)(C(=O)OC)C(F)(F)F)cc1)S(=O)(=O)c1ccc(C)cc1 (stereo not given)	35.4*	-1	-4.9*	-2.0
CCC(=Nc1ccc(OC)cc1OC)c1c(O)n(C2CCCCC2)c(=O)[nH]c1=O	48.3*	-3.4*	-3.06	71.4*
O=C1C2CCN(CC2)C1Cc1ccccc1O (stereo not given)	0.3	nt	-0.948	1.6
CCC(=NCc1ccco1)c1c(O)n(C2CCCCC2)c(=O)[nH]c1=O	45.4*	-0.25	-6.8*	15.1
Cc1c2cnn(CC(=O)N3CCC4(CC3)OCCO4)c(=O)c2c(C)n1Cc1ccccc1	4.7	0.56	0.268	3.0
CCC(=NCc1ccc(F)cc1)c1c(O)n(C)c(=O)n(C)c1=O	8.8	0.74	0.17	19.0
CC1(C)C[C@H]2C=C(C=O)[C@]3(C=O)C[C@]3(C)[C@H]2C1	nt	nt	-2.88	nt
CCC(=NCCCN(CC)CC)c1c(O)n(C2CCCCC2)c(=O)[nH]c1=O	6.9	0.34	0.189	-9.8
C#CCNc1ccncc1S(=O)(=O)NC(=O)NC(C)C	nt	0.01	0.0913	nt
Nc1ccccc1C(=O)OC1CSC1	29.4	-0.15	0.193	-1.4
CCOC(=O)C(O)(c1ccc(N(CC)S(=O)(=O)c2ccc(C)cc2)cc1)C(F)(F)F (stereo not given)	1.1	-1.97	-6.15*	-12.8
CCn1nc(-c2ccccc2)nc2c(=O)n(C)c(=O)nc1-2	101.6*	-0.25	-1.67	105.6*
CCCCCCCC(=O)NC(Oc1ccccc1[N+](=O)[O-])C(Cl)(Cl)Cl (stereo not given)	8.8	-0.96	-6.86*	4.6
O=C1C(=O)c2ccccc2-c2ccccc21	37.9*	nt	-0.104	6.7
O=C(c1cc(-c2ccc(Cl)cc2)n(-c2ccc(Cl)cc2Cl)n1)N1CCOCC1	33.4*	0.23	-2.5	6.1
O=C(NC1CN2CCC1CC2)c1cc(Cl)c([N+](=O)[O-])c2nc[nH]c12 (stereo not given)	nt	0.55	nt	nt
COC(=O)C(O)(c1ccc(N(C)S(=O)(=O)c2ccccc2)cc1)C(F)(F)F (stereo not given)	-1.2	-1.49	-0.858	-1.1
CN1C(=O)/C(=C/c2ccc(N3CCCCCC3)o2)C(=O)NC1=S	nt	-0.13	-4.46*	nt
Cc1cc(C)n(CCOC(=O)C2C(C=C(Cl)Cl)C2(C)C)n1 (stereo not given)	23.8	-0.27	-6.62*	8.7
O=C1C2CCCN2C(c2cccnc2)N1c1nccs1 (stereo not given)	-8.1	1.45	nt	-7.3
Cc1ccc2nc3c(cc2c1)CC1(C(=O)N(C)C(=O)N(C)C1=O)C1COCCN31 (stereo not given)	31.7*	2.11	0.543	-2.8
Cc1ccc2nc3c(cc2c1)CC1(C(=O)N(C)C(=O)N(C)C1=O)C1CCCCN31 (stereo not given)	1.6	-0.05	0.111	-3.6
